Assay results: PubChem BioAssay (NCATS)
“And” between values parts separate entries of the source, which are not always exact repeats. Equal values may be shown once. Records with an inconclusive call do not appear. The source made the active and inactive calls. The call rests on the fitted dose curve; in most records, active means well fitted curve in the direction sought with a large enough effect; inconclusive means small, poorly fitted or top-dose-only effect, or another doubt; inactive means no such curve, though single readings can be large; an effect the other way counts as inactive or inconclusive.

What was measured:
[1] = Quantitative highthroughput screen to assess conditional lethalithy of NOMO1 cells grown in RPMI1640 with untreated serum (RPMI+s) (AID 1963876); further: nearly all actives have a fitted effect of over 35% in size; further: potency means the concentration at half of the fitted maximal effect;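 on viability: 100% = DMSO wells and 0% = empty wells without cells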
Summary of the method: (§1)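 Each medium arm—HPLM with 10% dialyzed FBS, or RPMI1640 with 5 mM glucose and 10% untreated or dialyzed FBS—was screened against an 11-point, 3-fold compound titration for 48 h at 37 °C, with CellTiter-Glo luminescence as endpoint.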

[2] = Quantitative highthroughput screen to assess conditional lethalithy of NOMO1 cells grown in RPMI1640 with dialyzed fetal bovine serum (RPMI+ds) (AID 1963877); further: nearly all actives have a fitted effect of over 30% in size; further: potency means the concentration at half of the fitted maximal effect;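 on viability: series mostly up to about 46 µM; 100% = DMSO control wells and 0% = empty wells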
Summary of the method: as §1

[3] = Quantitative highthroughput screen to assess conditional lethalithy of NOMO1 cells grown in Human Plasma-Like Medium with dialyzed fetal bovine serum (HPLM+ds) (AID 1963878); further: nearly all actives have a fitted effect of over 35% in size; further: potency means the concentration at half of the fitted maximal effect;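 on viability: 100% = DMSO wells and 0% = empty wells on each plate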
Summary of the method: as §1

[4] = Quantitative highthroughput screen to assess conditional lethalithy of P12 Ichikawa cells grown in Human Plasma-Like Medium with dialyzed fetal bovine serum (HPLM+ds) (AID 1963879); conditions: Potency: viability; further: nearly all actives have a fitted effect of over 35% in size; further: potency means the concentration at half of the fitted maximal effect; on viability: series mostly up to about 46 µM
Summary of the method: as §1

[5] = Quantitative highthroughput screen to assess conditional lethalithy of P12 Ichikawa cells grown in RPMI1640 with dialyzed fetal bovine serum (RPMI+ds) (AID 1963880); conditions: Potency: P12-Ichikawa viability; further: nearly all actives have a fitted effect of over 35% in size; further: potency means the concentration at half of the fitted maximal effect;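 on viability: 100% = DMSO wells and 0% = empty wells on each plate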
Summary of the method: as §1

[6] = Quantitative highthroughput screen to assess conditional lethalithy of P12 Ichikawa cells grown in RPMI1640 with untreated serum (RPMI+s) (AID 1963881); conditions: Potency: viability; further: nearly all actives have a fitted effect of over 35% in size; further: potency means the concentration at half of the fitted maximal effect;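 on viability: series mostly up to about 46 µM; 100% = DMSO wells and 0% = empty wells without cells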
Summary of the method: as §1

[7] = Quantitative highthroughput screen to assess conditional lethalithy of SEM cells grown in Human Plasma-Like Medium with dialyzed fetal bovine serum (HPLM+ds) (AID 1963882); further: nearly all actives have a fitted effect of over 35% in size; further: potency means the concentration at half of the fitted maximal effect; on viability: series mostly up to about 46 µM
Summary of the method: as §1

[8] = Quantitative highthroughput screen to assess conditional lethalithy of SEM cells grown in RPMI1640 with unreated serum (RPMI+s) (AID 1963883); further: nearly all actives have a fitted effect of over 35% in size; further: potency means the concentration at half of the fitted maximal effect;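 on viability: 100% = DMSO wells and 0% = empty wells without cells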
Summary of the method: as §1

[9] = Quantitative highthroughput screen to assess conditional lethalithy of SEM cells grown in RPMI1640 with dialyzed fetal bovine serum (RPMI+ds) (AID 1963884); further: nearly all actives have a fitted effect of over 35% in size; further: potency means the concentration at half of the fitted maximal effect;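 on viability: series mostly up to about 46 µM; 100% = DMSO control wells and 0% = empty wells without cells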
Summary of the method: as §1

[10] = Cellular viability qHTS for adrenocortical cancer (ACC) cell line SW-13 (AID 1963989); conditions: SW-13 ACC cells viability, CellTiter-Glo, 48 h; activity (max response): stronger effect = lower value;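 further: cells grown in serum-free medium with ITS supplement; on the % scale 0 is the no-effect control and ±100 the full control effect; nearly all actives have a fitted effect of over 65% in size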
Summary of the method: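 48 h treatment, SW-13 in ITS/DMEM serum-free; doses up to 46 uM; readout CellTiter-Glo luminescence; curve fit four-parameter logistic.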

[11] = Cellular viability qHTS for adrenocortical cancer (ACC) cell line NCI-H295R (AID 1963990);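 further: 0% = DMSO only wells and -100% = full killing with cytotoxic reference compound; nearly all actives have a fitted effect of over 60% in size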
Summary of the method: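 Compound titrations (up to 46 uM final) are applied to NCI-H295R cultures for 48 h at 37C. Viable cell number is estimated by CellTiter-Glo signal, normalised to DMSO and doxorubicin controls.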

Clc1ccc(-c2nc3sccn3c2C=NOCc2ccc(Cl)c(Cl)c2)cc1
inactive: Potency [1] | Potency [2] | Potency [3] | Potency [4] | Potency [5] | Potency [6] | Potency [7] | Potency [8] | Potency [9]

CC(C=CC1=C(C)CCCC1(C)C)=CC=CC(C)=CC(=O)Nc1ccc(O)cc1
active: Potency [1] 30.3 µM | Potency [2] 17.1 µM | Potency [3] 15.2 µM | Potency [4] 6.05 µM | Potency [5] 2.7 µM | Potency [6] 6.05 µM | Potency [7] 3.4 µM | Potency [8] 6.05 µM | Potency [9] 3.03 µM

C[C@H](Cn1cnc2c(N)ncnc21)OCP(=O)(O)O
inactive: Potency [1] | Potency [2] | Potency [3] | Potency [4] | Potency [5] | Potency [6] | Potency [7] | Potency [8] | Potency [9]

CC(C)(O)CC[C@@H](O)[C@](C)(O)[C@H]1CC[C@@]2(O)C3=CC(=O)[C@@H]4C[C@@H](O)[C@@H](O)C[C@]4(C)[C@@H]3CC[C@]12C
inactive: Potency [1] | Potency [2] | Potency [3] | Potency [4] | Potency [5] | Potency [6] | Potency [7] | Potency [8] | Potency [9]

Cn1cc(-c2ccc3nnc(Sc4ccc5ncccc5c4)n3n2)cn1
inactive: Potency [1] | Potency [2] | Potency [3] | Potency [4] | Potency [5] | Potency [6] | Potency [7] | Potency [8] | Potency [9] | activity (max response) [10] -4.92% | Potency [11]

O=C(Nc1c(Cl)cncc1Cl)c1ccc(OC(F)F)c(OCC2CC2)c1
inactive: Potency [1] | Potency [2] | Potency [3] | Potency [4] | Potency [5] | Potency [6] | Potency [7] | Potency [8] | Potency [9] | activity (max response) [10] 5.46% | Potency [11]

CC(C)c1ccc2oc3nc(N)c(C(=O)O)cc3c(=O)c2c1
inactive: Potency [1] | Potency [2] | Potency [3] | Potency [4] | Potency [5] | Potency [6] | Potency [7] | Potency [8] | Potency [9] | activity (max response) [10] -3.22% and -4.54% | Potency [11]
